From PubChem BioAssay
Most compounds without a hit are left out; they make up all but 2.2% or so of the library.
Ba/F3 V617F tox: reduced viability of JAK2V617F-dependent Ba/F3 cells, primary screen, JAK2V617F inhibitor project, cell-based, Ba/F3 EpoR-JAK2V617F, luminescence. 220,000 tested, 1.1% active. AID 1446, 2008. ATP luminescence. inhibition, % at 5.6 µM;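 active = inhibition above the campaign mean plus 3 SD over all tested compounds, cut at about 24% in these data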;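 note: cytokine-independent growth of Ba/F3 cells driven by EpoR plus mutant JAK2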
APP 5UTR inh: inhibitors of APP translation via 5'UTR reporter, primary screen, APP 5'UTR luciferase, SH-SY5Y cells. SH-SY5Y APP 5'UTR-luciferase reporter, luminescence. inhibition, % at 2 µM. 190,000 tested, 0.82% active. AID 1285, 2008;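 active = inhibition above a set limit, derived from the sample mean plus 3 SD, cut at about 45% in these data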
KLF5 inhibitor: KLF5 expression inhibitors, primary screen, DLD-1 cells, luminescence | DLD-1 KLF5 promoter-luciferase reporter | inhibition, % at 5 µM | 290,000 tested, 0.23% active;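 active = inhibition above a per-plate limit of that plate's mean compound inhibition plus 3 SD, cut at about 60% in these data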;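 note: higher means less KLF5 promoter-driven luciferase light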
BaF3 parental: parental Ba/F3 cell viability inhibition, counter-screen for JAK2V617F inhibitor project, murine pro-B, CellTiter-Glo luminescence | CellTiter-Glo ATP luminescence | inhibition, % at 5.6 µM | 220,000 tested, 1.1% active | AID 1486, 2009;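 active = inhibition above a per-campaign cutoff, the mean inhibition of all tested compounds plus 3 SD, cut at about 27% in these data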
IEC-6 cytotox: cytotoxicity in IEC-6 intestinal epithelial cells, primary screen, cytotoxicity control for KLF5 inhibitor project, cell-based, luminescence. IEC-6 cytotoxicity, luminescence viability. inhibition, % at 5 µM. 290,000 tested, 0.78% active. AID 1825, 2009; in the data active = inhibition above about 22%
aSyn 5UTR inh: MLPCN primary screen, SNCA 5' untranslated region; alpha-synuclein 5'UTR reporter, inhibitor activity; inhibition, % (tested at 7.5 µM); 300,000 tested, 0.82% active; in the data active = inhibition above about 60%;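 note: H4 neuroglioblastoma cells stably carrying SNCA 5'UTR luciferase fusion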
Numbers stand for hits; - = inactive; ? = inconclusive; . = no result shown.

SMILES	Ba/F3 V617F tox	APP 5UTR inh	KLF5 inhibitor	BaF3 parental	IEC-6 cytotox	aSyn 5UTR inh
CCc1ccc(C2CC(=O)N3CN(c4ccccc4)CSC3=C2C#N)cc1 (configuration not stated)	-	-	-	-	-	-
COc1ccc(O)c(/C=N/NC(=O)c2ccc(OCc3cccc(Br)c3)cc2)c1	-	66	-	-	-	82
COc1ccccc1N1C(N)=NC(N)=NC1(C)C	-	-	-	-	-	-
COc1ccc(N2CCN(c3ncnc4c3[nH]c3ccccc34)CC2)cc1	-	.	-	-	-	-
C(=N\Nc1ccc2nncn2n1)/c1ccccn1	-	.	-	-	-	67
CSCC[C@H](N)C(=O)N1CCC(C(=O)N[C@H](C)C(=O)Nc2ccc(C(C)C)cc2)CC1	.	.	-	.	-	-
Cc1sc2ncnc(N/N=C/c3cccc(O)c3)c2c1C	-	-	-	-	-	-
CCOC(=O)c1c(C)[nH]c(-c2csc(N)n2)c1C	-	73.1	-	-	-	.
Cc1cc(=O)[nH]c(SCC(=O)Nc2ccccc2C)n1	-	-	-	-	-	-
Nc1ccccc1NC1=CC(=O)CC(c2ccco2)C1 (configuration not stated)	-	-	-	-	-	-
CC1(C)CC(=O)c2sc(NC(=O)CN3CCCCC3)nc2C1	-	54	-	-	-	-
COCCN(Cc1cc2ccc(C)cc2n2nnnc12)Cc1nnnn1C(C)(C)C	-	46	-	-	-	-
O=C(Nc1ccc2c(c1)OCCO2)c1cccc2nc3ccccc3nc12	-	45.7	-	-	-	?
CC[n+]1ccc(C)c2cc(SC(F)(F)F)ccc21	-	-	-	35	-	-
O=C(CCn1nc(-c2ccccc2)c2ccccc2c1=O)NN1CCOCC1	-	-	-	-	-	-
CC(C(=O)NCc1ccccc1Cl)n1cc([N+](=O)[O-])cn1 (configuration not stated)	.	.	-	.	-	-
COCCCN=C1NN=C(c2cc(C)n(-c3ccccc3F)c2C)CS1	-	-	-	-	-	-
COc1ccc(-c2oc3cccnc3c2C#CC2(O)CCCCC2)cc1	.	.	-	.	-	-
Cc1ccc(S(=O)(=O)Nc2ccc(C(=O)N3CCOCC3)cc2)cc1	.	.	-	.	-	-
CN(C)S(=O)(=O)c1ccc(C(=O)Nc2nnc(-c3ccc4c(c3)CCCC4)o2)cc1	-	-	-	-	-	69
CCCOc1ccc(C(=O)NC2CCSc3ccccc32)cc1 (configuration not stated)	.	.	-	.	-	-
Cc1cc(N2CCN(c3nc4ccccc4s3)CC2)n2ncnc2n1	44	-	-	48	-	-
COc1ccc(C(=O)N/N=C/c2ccc(OC)c(COc3ccccc3)c2)cc1	.	.	-	.	-	-
CCOC(=O)CS(=O)(=O)c1nc(-c2ccc(F)cc2)cc(C(F)(F)F)n1	-	61	-	-	-	-
CO[C@H]1O[C@H](C)[C@@H](O)C[C@H]1NC(=O)OCc1ccccc1	.	.	-	.	-	-
SMILES	Ba/F3 V617F tox	APP 5UTR inh	KLF5 inhibitor	BaF3 parental	IEC-6 cytotox	aSyn 5UTR inh
O=S(=O)(Nc1nc2ccccc2nc1N1CCc2ccccc2C1)c1ccc(Cl)cc1	-	-	-	-	-	86.2
CC(=O)c1cccc(NC(=O)C(C)OC(=O)CCCN=C2NS(=O)(=O)c3ccccc32)c1 (configuration not stated)	.	.	.	.	.	-
COc1ccc(C2=Nc3cccc4cccc(c34)N2)cc1	-	-	-	-	-	-
CCCCC(=O)OCC(=O)Nc1cccc(S(=O)(=O)NC2=NCCCCC2)c1	-	-	-	-	-	-
COc1ccc(S(=O)(=O)NCc2nc3nc(C)cc(C)n3n2)cc1OC	.	.	-	.	-	-
Cc1c(NC(=O)CSc2nnc3c4ccccc4n(CCc4ccccc4)c3n2)c(=O)n(-c2ccccc2)n1C	-	-	-	-	60	-
Cc1cc2c(=O)n(C)c(SCC(=O)Nc3cccc(F)c3)nc2s1	.	.	-	.	-	-
CCOc1ccc(CCNC(=O)Cn2cccc2C(=O)c2ccccc2)cc1OCC	-	-	-	-	-	-
CSc1ccc(COC(=O)c2cc([N+](=O)[O-])ccc2N2CCOCC2)cc1	.	.	.	.	.	66.9
CC1CC(=O)NN=C1c1ccc(N(C)C)c([N+](=O)[O-])c1 (configuration not stated)	-	-	-	-	-	-
O=C1Nc2cc3c(cc2C1=O)sc1ccccc13	-	.	-	-	-	-
CCc1nc(SCC#N)c(C#N)cc1C	-	-	-	-	-	68.5
Clc1ccc2noc(-c3ccccc3)c2c1	-	47	-	-	-	-
Cc1ccc(-c2cnc(-c3ccncc3)o2)cc1	-	-	-	-	-	-
CCOc1cccc(/C=N/NC(=O)c2cccnc2)c1O	.	.	94	.	-	-
Cc1ccc(-c2csc3ncnc(N4CCN(Cc5ccccc5)CC4)c23)cc1	.	.	-	.	-	-
COc1cc(C(=O)O/N=C2/C=C(C)C(=O)C=C2C)cc(OC)c1OC	-	-	-	-	-	-
COc1ccc(/C=N/NC(=O)c2ccncc2)cc1COc1ccc(NC(C)=O)cc1	-	.	-	-	-	80
COC(=O)C1(C)CN(S(=O)(=O)c2ccc(C)cc2)c2cc(OC)ccc2C1=O (configuration not stated)	-	-	-	-	-	-
CCOC(=O)N1CCN(C(=O)CN(c2ccc(OCC)cc2)S(C)(=O)=O)CC1	-	-	-	-	-	-
O=C(Nc1ccccc1)c1ccc(Nc2c([N+](=O)[O-])cc([N+](=O)[O-])c3ccccc23)cc1	-	-	-	-	-	-
Cc1c(N/N=C(\C#N)C(=O)c2ccc(Cl)cc2)c(=O)n(-c2ccccc2)n1C	31	73	-	62	-	86
COc1ccc(/C=N/n2cnn(Cc3ccccc3Cl)c2=S)cc1	-	80.4	-	-	-	-
Cc1cc(OC(C)C(=O)NCC2CCCO2)cc(C)c1Cl (configuration not stated)	.	.	-	.	-	-
O=C(Oc1nsnc1N1CCOCC1)c1ccccc1	-	53.3	-	-	-	-
C=CCSc1nc2c(cnn2-c2ccccc2)c(=O)n1N	-	.	-	-	-	74
CC1=C(C#N)C(c2ccccc2)C2=C(N1)c1ccccc1C2=O (configuration not stated)	-	78	-	-	-	-
CCCC(c1nnnn1CC1CCCO1)N1CCN(c2cc(Cl)ccc2C)CC1 (configuration not stated)	-	-	-	31	-	-
